Measured values published in PubChem BioAssay (NCI).
The panel holds about 83,000 compounds, 20% with a hit somewhere; the sample as a whole holds those more often.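 Negative percent growth values reflect cell death: -40 means 40% of the cells present at the start died, and -100 means all died.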 Activity calls are given as the source filed them. The calls were made as follows: active = growth percent below 10; inactive = the rest.

Tests used:
Assay in all cases: NCI-60 one-dose screen, 48 h (100 = growth as untreated, 0 = no growth, -100 = all killed)
Conditions in all cases: 10 µM unless noted
[1] = tested on: SK-MEL-2 melanoma
[2] = tested on: EKVX NSCLC
[3] = tested on: SN12C renal
[4] = tested on: TK-10 renal
[5] = tested on: ACHN renal
[6] = tested on: CAKI-1 renal
[7] = tested on: A498 renal
[8] = tested on: CCRF-CEM leukemia
[9] = tested on: MOLT-4 leukemia
[10] = tested on: RPMI-8226 leukemia
[11] = tested on: OVCAR-8 ovarian
[12] = tested on: OVCAR-5 ovarian
[13] = tested on: OVCAR-4 ovarian
[14] = tested on: SK-OV-3 ovarian
[15] = tested on: IGROV1 ovarian
[16] = tested on: OVCAR-3 ovarian
[17] = tested on: HS 578T breast
[18] = tested on: NCI/ADR-RES ovarian
[19] = tested on: UO-31 renal
[20] = tested on: SR leukemia

Measured: growth

Cc1ccc(S(=O)(=O)N/N=C\c2cc(Cl)ccc2O)cc1
inactive: [1] 99.7% | [2] 113% | [3] 101% | [4] 88.4% | [5] 75.4% | [6] 73.9% | [7] 86.7% | [8] 74% | [9] 98.1% | [10] 82.3% | [11] 91.2% | [12] 82% | [13] 102% | [14] 63.3% | [15] 51% | [16] 115% | [17] 91.3% | [18] 71%

Cc1ccc(-c2cc(-c3ccccc3C)[nH]c(=O)c2C#N)s1
inactive: [1] 110% | [2] 96.9% | [3] 91.8% | [19] 71.7% | [6] 82.9% | [7] 77.5% | [9] 93.3% | [20] 118% | [10] 97.5% | [11] 95.5% | [12] 93.4% | [13] 85.1% | [14] 111% | [15] 80.4% | [16] 94.5% | [17] 82.8% | [18] 96.8%

Cc1nn(-c2ccccc2)c(Oc2ccc(Cl)cc2)c1/C=N\N=c1/sc2ccccc2n1C
inactive: [1] 78.1% | [2] 85.5% | [3] 88.4% | [4] 117% | [5] 93.9% | [6] 81.3% | [7] 92.2% | [8] 86.8% | [9] 74.1% | [10] 77.4% | [11] 89.1% | [12] 106% | [13] 106% | [14] 74.2% | [15] 84.7% | [16] 101% | [17] 78.8% | [18] 98.1%

c1ccc2cc3nc4cc5ccccc5cc4nc3cc2c1
inactive: [1] 104% | [2] 100% | [3] 88.6% | [4] 108% | [5] 97.4% | [6] 113% | [7] 107% | [9] 109% | [10] 58.6% | [11] 84.8% | [12] 91.6% | [13] 104% | [14] 97.3% | [15] 86.7% | [16] 96.7% | [17] 102% | [18] 73.4%
active: [8] -24.9%

COc1cc2c(cc1-c1c(C)noc1C)ncc1nc(C3CCC(F)(F)CC3)n(C3CCC(OC(F)F)CC3)c12 (stereo not drawn)
inactive: [1] 46% | [2] 53.9% | [3] 76.6% | [4] 41.3% | [5] 66.2% | [6] 52.1% | [7] 61.2% | [9] 59.7% | [20] 33.5% | [10] 20% | [11] 65.2% | [12] 76.2% | [13] 50.5% | [14] 17.6% | [15] 70.1% | [16] 44.6% | [17] 61.4% | [18] 47.4%

Cc1ccc(N(C(=O)CCc2c[nH]c3ccccc23)[C@H](C(=O)Nc2ccc(Cl)cc2)c2cccc([N+](=O)[O-])c2)cc1
inactive: [1] 105% | [2] 93% | [3] 87.2% | [19] 47.4% | [6] 80.5% | [7] 58.6% | [9] 70.8% | [20] 72.9% | [11] 87.8% | [12] 98.4% | [13] 99.1% | [14] 90.8% | [15] 78.7% | [16] 96.9% | [17] 82.3% | [18] 70.1%

CN(C)CC1=NC2SC=C(c3ccccc3)C2C(=O)N1CC#N (stereo not drawn)
inactive: [1] 104% | [2] 95.9% | [3] 109% | [4] 95.3% | [5] 104% | [6] 97.5% | [7] 103% | [9] 82% | [20] 70.4% | [10] 49.6% | [11] 97.1% | [12] 89.7% | [13] 85.3% | [14] 119% | [16] 110% | [17] 118% | [18] 98.1%

Fc1c[c-]c(-c2ccccn2)c(F)c1.[CH3-].[Pt+2].c1ccc(P(C[PH+](c2ccccc2)c2ccccc2)c2ccccc2)cc1
inactive: [18] 49.8%
active: [1] -39% | [2] -12% | [3] -32.2% | [4] -30.5% | [5] -100% | [6] -73.8% | [7] -79.3% | [9] 0% | [20] 1.65% | [10] -13.2% | [11] 7.36% | [12] -34.5% | [13] -19.3% | [14] 9.11% | [15] -22.2% | [16] -74.9% | [17] -5.48%

S=C(Cc1ccc2c(c1)CCCC2)N1CCOCC1
inactive: [1] 87.1% | [2] 97.5% | [3] 101% | [19] 92.2% | [6] 102% | [7] 101% | [8] 119% | [20] 94.7% | [10] 112% | [11] 104% | [12] 99.2% | [13] 96.6% | [14] 98.2% | [15] 101% | [16] 107% | [17] 115% | [18] 105%

Cc1ccc(N2CCN(C(=S)c3cccs3)CC2)cc1
inactive: [1] 94.9% | [3] 102% | [19] 94.8% | [4] 87.3% | [5] 120% | [6] 96.4% | [7] 99.1% | [8] 95.3% | [9] 93.6% | [10] 95.6% | [11] 100% | [12] 96.8% | [13] 107% | [14] 106% | [15] 99.3% | [16] 113% | [17] 124% | [18] 112%

Cc1cccc(-c2nc(N(C)c3ccc4ncsc4c3)c3ccccc3n2)n1
inactive: [1] 85.1% | [3] 93.6% | [19] 77.7% | [4] 105% | [5] 94.6% | [6] 77.5% | [7] 78.8% | [9] 76.4% | [20] 17.3% | [10] 50.1% | [11] 91.2% | [12] 108% | [13] 85.7% | [14] 96.6% | [15] 68.9% | [16] 62.6% | [17] 103% | [18] 58.5%

O=S(=O)(Nc1cccc(Cl)c1)c1ccc(-c2cnc(C3CC3)o2)cc1
inactive: [1] 58.8% | [3] 39.7% | [19] 35.5% | [4] 45.9% | [5] 37.1% | [6] 29.8% | [8] 12.8% | [10] 17.8% | [11] 33.5% | [12] 37.2% | [13] 41.7% | [14] 34.3% | [15] 26.4% | [18] 18.9%
active: [7] -3.4% | [16] -9.95% | [17] 1.3%

NS(=O)(=O)c1cnccc1Oc1cccc2cccnc12
inactive: [1] 107% | [3] 99.4% | [19] 78.3% | [4] 107% | [5] 102% | [6] 111% | [7] 99.1% | [9] 93% | [20] 86% | [10] 88.4% | [11] 54.1% | [12] 82.9% | [13] 118% | [14] 77.8% | [16] 113% | [17] 88.7% | [18] 107%

CN(c1ccccc1)c1ccc2c(c1)OCCC21CC1Nc1cnccc1C(=O)O (stereo not drawn)
inactive: [1] 97.5% | [3] 82.9% | [19] 87.4% | [4] 79.5% | [5] 66.7% | [6] 76.3% | [7] 59.7% | [8] 47.2% | [9] 45.8% | [10] 82.6% | [11] 54.9% | [13] 75.3% | [14] 69.1% | [15] 75.1% | [16] 77.1% | [17] 80.8% | [18] 73.8%

CN(C)CC1C(=O)O[C@H]2[C@H]1CC/C(COC(=O)c1cc3ccccc3[nH]1)=C\CC[C@@]1(C)O[C@@H]21 (stereo partly drawn)
inactive: [14] 65.1%
active: [1] -55% | [3] -22.1% | [19] -92.7% | [5] -82.4% | [6] -14.4% | [7] 5.21% | [8] 1.08% | [20] -13.6% | [10] -15.7% | [11] -45.6% | [13] -9.35% | [15] -41.2% | [16] -82.7% | [17] -3.98% | [18] -30.8%

COc1ccc(/C=N/C2=C(C#N)C(c3ccc(OC)cc3)c3ccc4ccccc4c3O2)cc1 (stereo not drawn)
inactive: [2] 85.1% | [3] 76.5% | [19] 53.7% | [4] 87.1% | [5] 81.4% | [6] 37.3% | [7] 26.6% | [8] 77.4% | [9] 60.2% | [10] 81.7% | [11] 84.7% | [12] 104% | [13] 85.4% | [14] 77.6% | [15] 56.2% | [16] 78.9% | [17] 84.2% | [18] 45%
